Results filed as inconclusive are left out. Entries that show only a call come without a potency. Activity calls are given as the source filed them. Calls follow the shape of the dose curve; as a rule, active = well fitted curve in the direction sought with a large enough effect; inconclusive = small, poorly fitted or top-dose-only effect, or another doubt; inactive = no such curve, though single readings can be large; an effect the other way counts as inactive or inconclusive.

A short description of one assay: KB-3-1 Cancer Cell Toxicity qHTS against the NCATS CANVASS Library (AID 1347366). Also: nearly all actives have a fitted effect of over 75% in size. Also: potency is read from the fitted curve at half-maximal effect. The note with it: KB-3-1 viability, CellTiter-Glo luminescence, 72 h; series mostly up to 46.1 µM. The procedure, abridged:
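Luminescence from CellTiter-Glo (10 min, room temperature) measured KB-3-1 viability after 72 hr compound exposure at 37C. Cells were seeded at 500/well and tested in an 11-point series.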
Turning to `C=C1CC[C@@H](Br)C(C)(C)[C@]12CC=C(C)C(=O)C2`, the Potency entry is “inactive”.

As to `C=CC(CCCCC)C1C(=O)NC(=O)C1C(=O)C1C(/C=C/C)C=CC2CC(C(=O)O)CC(C)C21` (stereo not drawn), the Potency result was “inactive”. The same measure, in the same setting: the result for `COc1c(O)cc2c(c1O)C(=O)c1c(coc1C)C2=O` reads “inactive”; that for `C[C@]12CC[C@]3(C1)[C@H](CC2=O)C[C@@H](OC(=O)c1ccccc1)[C@H]1[C@](C)(C(=O)O)CCC[C@@]13C`, 18.7 µM (active); that for `Cc1occ2c1C(=O)c1c(cc(O)c(O)c1O)C2=O`, “inactive”. On the same count and under the same terms, under `C=C[C@](Cl)(CBr)CCC=C(C)C` stands “inactive”. Same read-out and setting: the result for `CC(=O)O[C@H]1c2ccccc2-c2c3c(cc4c2[C@@H]1N(C(C)=O)CC4)OCO3` reads “inactive”. With `COc1cc(C2OCC3C(c4ccc(O)c(OC)c4)OCC23)ccc1O` (stereo not drawn), the outcome is “inactive [at 9.19 µM]”.

For `COc1cc(O)c(C(=O)[C@@H]2[C@H](CC=C(C)C)C(C)=CC[C@H]2c2ccccc2)c(O)c1`, the Potency is 20.9 µM (active).

Take `C/C=C(/C)c1c(Cl)c(O)c(C)c2c1Oc1c(Cl)c(O)c(Cl)c(C)c1C(=O)O2`: the Potency result was “inactive”. With `CC(C)C[C@@H]1c2c(O)c(C=O)c(O)c(C=O)c2O[C@]2(C)C=C[C@@H](C(C)C)C[C@H]12`, the Potency result is “inactive”. Same read-out and setting: the result for `CC(C)[C@]12CC[C@@]3(C)[C@H](C)CC[C@H](O)[C@@]3(CC1)c1cc3c(cc12)[nH]c1ccccc13` reads “inactive”; that for `C[C@H]1C=C[C@H]2CCCC[C@@H]2[C@H]1C(=O)[C@H]1CC2=C(C(=O)O)CCN2C1=O`, “inactive”.

With `C/C=C(/C)c1c(Cl)c(OC)c(C)c2c1Oc1c(Cl)c(O)c(Cl)c(C)c1C(=O)O2`, the Potency entry was “inactive”.

`COC12OC1(C13OC1(OC)C(=O)c1cc4cc(C)oc(=O)c4c(O)c1C3O)C(O)c1c(cc3cc(C)oc(=O)c3c1O)C2=O` (stereo not drawn): the Potency result is “inactive”.

The next assay can be described thus: qHTS for ATAD5 Agonist screened against the NCATS CANVASS Library (AID 1347367).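 Also: luciferase reporter driven by ATAD5 which rises upon DNA damage.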 The note with it: HEK293T ATAD5-luciferase reporter, luminescence, 16 h; series mostly up to 46.1 µM. The gist of the method:
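HEK293T-ATAD5 luc reporter; 2000 cells/well; 5hr settle; cpd 11-pt qHTS; 16hr 37C 5% CO2 dark; viability by CellTiter-Fluor (AFC fluorescence); then luciferase luminescence, 30min RT.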
(In general: qHTS replaces the single test concentration by a dilution series.)
`CC(C)=CCC[C@]12c3cc4c(cc3CC[C@@]1(C)[C@H](C)CC[C@@H]2O)[nH]c1ccccc14`: the Potency result is “inactive”. On the same count and under the same terms, the result for `C/C=C/C1C=CC2CC(C)CC(C)C2C1C(=O)CC(=O)NC(CO)C/C=C/CCCCC` (stereo not drawn) reads “inactive”; that for `C=CC(CCCCC)C1C(=O)NC(=O)C1C(=O)C1C(/C=C/C)C=CC2CC(C(=O)O)CC(C)C21` (stereo not drawn), “inactive”; that for `COc1cc(/C=C/C(=O)OC[C@@H](Cc2ccc(O)c(OC)c2)[C@@H](COC(=O)/C=C/c2ccc(O)c(OC)c2)Cc2ccc(O)c(OC)c2)ccc1O`, “inactive”. The same measure, in the same setting: under `C=C[C@@]1(C)CC[C@@H]([C@H](C)C(=O)/C=C/C(C)(C)O)O1` stands “inactive”; under `O=C1CC2OCC=C3CN4C5CC3C2[C@@H]2N1c1ccccc1[C@]52C[C@@H]4C1=C[C@H]2C3CC4N(CC[C@@]45c4ccccc4N(C1=O)[C@@H]25)C/C3=C/CO` (stereo partly drawn), “inactive”; under `C=C1CC[C@@H](O[C@H]2C[C@@](O)([C@H](C)NC(=O)c3[nH]c(C)c(Cl)c3Cl)[C@H](O)[C@@H](C)O2)[C@@H]2C=C[C@H](C)C(/C(O)=C3/C(=O)[C@H](C(C)C)N([C@@H]4O[C@H](C)[C@H](OC(N)=O)[C@H](OC(C)=O)[C@@H]4OC)C3=O)[C@@H]12` (stereo partly drawn), “inactive”.

As to `C=C(C)CC[C@H](Cc1c(O)cc(O)c2c1O[C@H](c1ccc(O)cc1)CC2=O)C(=C)C`, the Potency entry was “inactive”. For `Cc1occ2c1C(=O)c1c(cc(O)c(O)c1O)C2=O`, the Potency result was “inactive”.

Take `C=C[C@](Cl)(CBr)CCC=C(C)C`: the Potency result is “inactive”. Still for that read-out and setting: under `CC(=O)O[C@H]1c2ccccc2-c2c3c(cc4c2[C@@H]1N(C(C)=O)CC4)OCO3` stands “inactive”; under `C=CC(CCCCC)C1C(=O)NC(=O)C1C(=O)C1C2C(C)CC(C(=O)O)CC2CC1(O)C(=O)/C=C/C` (stereo not drawn), “inactive”.

Turning to `O[C@H]1c2ccccc2-c2c3c(cc4c2[C@@H]1NCC4)OCO3`, the Potency entry is “inactive”. Consider `COc1cc(O)c(C(=O)[C@@H]2[C@H](CC=C(C)C)C(C)=CC[C@H]2c2ccccc2)c(O)c1`, for which the Potency result was “inactive”. The same measure, in the same setting: the result for `COc1cc2c(c(O)c1O)C(=O)c1c(coc1C)C2=O` reads “inactive”; that for `CCC(=O)N[C@@H](C[C@H](C)C(Cl)(Cl)Cl)C(=O)N1C(=O)C=C(OC)[C@@H]1CC(C)C`, “inactive”.

Consider `O=c1cc(-c2ccc(O)c(O)c2)oc2cc(O[C@@H]3O[C@H](CO)[C@@H](O)[C@H](O)[C@H]3O)cc(O)c12`, for which the Potency entry is “inactive”. Still for that read-out and setting: under `C/C1=C/[C@@H](C)[C@H](O)[C@@H](O)/C=C/CC/C=C/C(=O)O[C@@H]1[C@H](C)C(=O)CCCC1CC(=O)NC(=O)C1` stands “inactive”. On the same count and under the same terms, under `CN1CC[C@]2(c3cccc4c3N[C@H]3N(C)CC[C@@]43[C@]34CCN(C)[C@H]3Nc3ccccc34)c3ccccc3N[C@H]12` stands “inactive”.

Consider `CC[C@H]1[C@H](C)[C@H](c2cc(OC)c(OC)cc2OC)[C@@H](C)[C@H](c2cc(OC)c(OC)cc2OC)[C@@]12C=C(OC)C(=O)C=C2OC`, for which the Potency result was “inactive”.

In the case of `CC(=O)Oc1cc2c(c(OC(C)=O)c1C1CCc3cc(Cl)c(Cl)n31)C(=O)n1c-2cc(Cl)c1Cl` (stereo not drawn), the Potency result is “inactive”. Still for that read-out and setting: under `COc1cc2c(cc1OC)[C@@H](c1ccc3c(c1)OCO3)C(C)C(C)C2=O` (stereo partly drawn) stands “inactive”.

For `C/C=C(/C)c1c(Cl)c(O)c(C)c2c1Oc1c(Cl)c(O)c(Cl)c(C)c1C(=O)O2`, the Potency result was “inactive”. The same measure, in the same setting: under `CC(C)[C@]12CC[C@@]3(C)[C@H](C)CC[C@H](O)[C@@]3(CC1)c1cc3c(cc12)[nH]c1ccccc13` stands “inactive”; under `C[C@H]1C=C[C@H]2CCCC[C@@H]2[C@H]1C(=O)[C@H]1CC2=C(C(=O)O)CCN2C1=O`, “inactive”. The same measure, in the same setting: under `C/C=C(/C)c1c(Cl)c(OC)c(C)c2c1Oc1c(Cl)c(O)c(Cl)c(C)c1C(=O)O2` stands “inactive”. On the same count and under the same terms, under `C/C(=C\CC[C@@H](C)[C@H]1CC[C@]2(C)C3=CCC4C(C)(C)[C@@H](O)C[C@@H](O)[C@]4(C)C3[C@H](O)C[C@@]12C)CO` (stereo partly drawn) stands “inactive”; under `COC12OC1(C13OC1(OC)C(=O)c1cc4cc(C)oc(=O)c4c(O)c1C3O)C(O)c1c(cc3cc(C)oc(=O)c3c1O)C2=O` (stereo not drawn), “inactive”.

Values taken from PubChem BioAssay (NCATS).
